One test addresses NLRP9. Kind of test: pooled miR-30 sensor sort-seq; sequence = guide strand. The settings on record: shRNA.
Take TTTACAAACAGGCTGAGCCAGC: the sensor-assay potency score (higher = more potent) is -0.948.
Still for that read-out and setting: next, TATTGCTAGAACACTTAGGGAG: 0.102; TTGGTAATGAACATTGAGCAAA: -1.26.
As for TTTTTTTGCAACAAACTGCTCA, the sensor-assay potency score (higher = more potent) stood at 0.0842.
On to TTCTGTGTCAGAAGTATCCGGA, for which the sensor-assay potency score (higher = more potent) worked out at 0.451.
Still for that read-out and setting: with TAAATGTTGACAATGCTTCAGG the figure was 0.0203; with TTGTTTAACGTACTTGTGCTTC, -0.694; with TTGACTTAAACTTTCAAGGCAT, 0.797.
Still for that read-out and setting: next, TTGTTGGTAATGAACATTGAGC: -1.13.
As for TTTCACACAAGTACAGACCAAC, the sensor-assay potency score (higher = more potent) was -0.447.
On the same count and under the same terms, with TCTATAGACACATTCTAGCATC the figure was -0.783.
The sequence TTGTATTCCTCGTCAATCCAAG had a sensor-assay potency score (higher = more potent) of -0.958.

The next test deals with NMD3. The description is as above. The settings on record: shRNA.
TATCTTGAGAGATCAGTCTTTG returned a sensor-assay potency score (higher = more potent) of -0.699.
Still for that read-out and setting: with TTAACAAGTCTGATCTTGCTTA the figure was 0.213; with TTTATATCTTGGACTATGCTGC, 0.0732; with TTGAAGGATAGCACCATTCATC, -0.92.
For the sequence TTTTTGAGCTTTTACATCCAGA, the sensor-assay potency score (higher = more potent) was -0.415.
TACTTAACAAGTCTGATCTTGC showed a sensor-assay potency score (higher = more potent) of 0.186.
Still for that read-out and setting: with TTGATTAATACCACATCTGGAA the figure was -0.0213; with TTAGCCATTATCTTCATGCTGG, 0.243.
On the same count and under the same terms, next, TTAACTTTAAGTCTCTTAGAAT: -1.22; TCGAATACACACACAAATCTGG: -0.268.
TTCACTAAAATAATCAACGTAA came in with a sensor-assay potency score (higher = more potent) of -0.261.
The same measure, in the same setting: with TTGATATCATTCCAGCACCTGC the figure was -1.29.

A further test has as its target NMNAT2. The test is described as above. The settings on record: shRNA.
Sequence TAGTCAAACACTGATACCCCAA showed a sensor-assay potency score (higher = more potent) of -0.77.
As to TTGGTGATGGGATTGAAGCTGC, the sensor-assay potency score (higher = more potent) is -0.365.
Same read-out and setting: with TTTATTTCTAAAGGAAACCTAA the figure was -0.873; with TTATATTAAATAGGAAACCTGT, -0.594.
The same measure, in the same setting: with TCCAGCAATAGCATCATCCTGA the figure was -0.521; with TTCTGTTAAATCAAGTTCCTTT, 0.0856.
For the sequence TAAAAGTATCCTAATACTCAGG, the sensor-assay potency score (higher = more potent) was -0.84.
On the same count and under the same terms, next, TAAAGAACATTGTCTTTGCTTT: -0.457; TAACAGACTTTCTGGATGCTGC: -0.475.
The same measure, in the same setting: with TAGAAATCTACTTCTATGGCAC the figure was 0.539.
TTTGCTTTCAGGTCCCACCTGG: the sensor-assay potency score (higher = more potent) came out at 0.293.
Still for that read-out and setting: with TTTCCTTTGTTTCATTTCCTGG the figure was -0.769.
Also: reference of the scale not given here.
